# A selection: hits, their analogues and other compounds. The true share with any hit is near 4.1%.
# Anthrax LF inh2: blocks Bacillus anthracis lethal factor protease; 0.12% of 360,000 active; inhibition, % at 10 µM; multiplex microsphere protease cleavage assay, LF; P15917; also: plate controls were buffer without enzyme for full effect and enzyme alone for no effect
# MazF activator: activators of E. coli MazEF toxin-antitoxin RNase | FAM/BHQ RNA-DNA oligo cleavage fluorescence, 5 h | 0.32% of 350,000 active | AID 504720 | P0AE70 | activation, % at 20 µM; in the data active = activation above about 50%
# DUSP3 inh: blocks human VHR1 dual specificity phosphatase | P51452 | recombinant VHR phosphatase, pNPP absorbance | inhibition, % at 13.3 µM | 0.52% of 290,000 active | AID 1654; in the data active = inhibition above about 50%
# BoNT-A LC inh2: inhibitors of Botulinum neurotoxin A light chain protease | multiplex microsphere protease substrate cleavage, flow cytometry | inhibition, % at 10 µM | 0.17% of 360,000 active; also: plate controls were buffer without enzyme for full effect and enzyme alone for no effect
# BoNT-F LC inh: inhibitors of Botulinum neurotoxin F light chain protease | Multiplex microsphere protease cleavage assay, flow cytometry | AID 588497 | 0.22% of 360,000 active | inhibition, % at 10 µM; in the data active = inhibition above about 35%, passing the limit was not always enough; inconclusive = no clear call, values can overlap the other calls; also: plate controls were buffer without enzyme for full effect and enzyme alone for no effect
# Autofluor counter: compound fluorescence in toxin protease inhibitor counterscreen. fluorescence intensity (concentration not given with the values). 3.1% of 360,000 active. compound autofluorescence counterscreen, microsphere flow cytometry; stronger effect = higher value; in the data active = fluorescence intensity above about 16000; inconclusive = no clear call, values can overlap the other calls
# * hit, by the source's call; i = inactive; ? = inconclusive; nt = no result shown. Rule as the data show it, unless noted: active = inhibition above about 30%; inconclusive = no clear call, values can overlap the other calls; inactive = below that.
SMILES,Anthrax LF inh2,MazF activator,DUSP3 inh,BoNT-A LC inh2,BoNT-F LC inh,Autofluor counter
CC1CC(C)CN(S(=O)(=O)c2cccc3cccnc23)C1 (configuration not stated),-8,2,0,0,-1,5921
Cc1nn(C)cc1CNC(=O)c1ccccc1Br,-2,-1,-5,?,2,16520*
CCCCc1ccc(NC(=O)c2c(C)noc2C)cc1,0,-3,-5,-4,-10,17390*
CCOC(=O)c1ccc(NC(=O)CC2SC3=NCCN3C2=O)cc1 (configuration not stated),-14,2,5,0,-1,5738
Cc1ccc(Cl)cc1NC(=O)CN1C(=O)COc2ccc(S(=O)(=O)N3CCOCC3)cc21,-1,0,7,-1,1,4110
CC(=O)Nc1ccc(NC(=O)CSc2nccn2Cc2ccccc2)cc1,-2,6,20,4,6,20023*
O=C(CNC(=O)c1ccc(Br)cc1)NCCc1nc2ccccc2[nH]1,0,6,-6,-1,-2,19972*
Cc1ccc(-c2noc(CNc3ccccc3)n2)cc1,-3,0,25,?,-1,21856*
CC1CN(C2CCN(S(=O)(=O)c3ccc(F)cc3)CC2)CC(C)O1 (configuration not stated),0,4,11,-6,-10,18932*
CC(C)CN1C(=O)NC(NC(=O)c2ccco2)(C(F)(F)F)C1=O (configuration not stated),1,-6,-22,0,4,2827
NC1=NC(c2ccccc2)CC(=O)N1 (configuration not stated),-1,1,nt,0,3,3806
COC(=O)Cn1c2ccc(C)cc2c2nc3ccccc3nc21,6,17,2,5,13,3348
C=CCn1c(Sc2nc(C)cs2)nc2c1c(=O)[nH]c(=O)n2C,-2,5,17,-2,-2,23702*
COc1ccc(-n2c(C)c(C)c3c(NCCCO)ncnc32)cc1,-7,5,-10,-4,-12,4025
Cc1ccc(-c2nc3c(Cl)cc(C(F)(F)F)cn3c2Cc2ccsc2)cc1,1,nt,nt,1,-12,6644
Cc1ccccc1OCC1CNC(=O)O1 (configuration not stated),2,-4,-13,0,0,2006
Cc1nc2c(C(=O)NCc3cccs3)cnn2c(C)c1Cc1ccccc1,nt,nt,30,nt,nt,nt
CCOC(=O)C1CCCN(CC(=O)Nc2c(C(=O)OC)[nH]c3ccc(Br)cc23)C1 (configuration not stated),-5,-9,16,0,-3,3137
CC(=O)OC[C@@H]1CN(Cc2ccccc2)C[C@H](n2cnc3c(NC4CCC4)ncnc32)O1,1,nt,nt,0,-1,3738
O=C(O)CSc1nnc(-c2ccc(S(=O)(=O)N3CCCC3)cc2)n1Cc1ccco1,0,-8,25,0,-3,11292
COc1ccc(CNC(=O)c2cc(-c3ccncc3)nc3c(C)cc(C)cc23)cc1OC,1,12,57*,0,-5,4096
COc1ccc(C(=O)CC(Nc2ccc([N+](=O)[O-])cc2)c2ccc(OC)cc2)cc1 (configuration not stated),-2,6,-15,-2,-4,24070*
CCC(C)(C(=O)NC1CCCC1)N(C(=O)c1cnccn1)c1c(C)n(C)n(-c2ccccc2)c1=O (configuration not stated),0,-4,19,?,3,21671*
COc1ccc(-n2cc(CNCCc3cnc[nH]3)c(-c3cccc(F)c3)n2)cc1,-2,-5,8,0,-13,2075
O=C(NCc1ccc2c(c1)OCO2)Nc1cccc(Cl)c1,-14,18,59*,-7,?,3871
SMILES,Anthrax LF inh2,MazF activator,DUSP3 inh,BoNT-A LC inh2,BoNT-F LC inh,Autofluor counter
CC(COc1ccccc1)N1CCC(CO)(Cc2ccccc2)CC1 (configuration not stated),-7,2,58*,0,5,4591
CCn1c(CNC(=O)c2ccco2)nnc1SCC(=O)Nc1cc(C)c(C)cc1Br,1,3,-4,?,0,22252*
CCc1nnc(NC(=O)CN2CC(C)OC(C)C2)s1 (configuration not stated),-9,-31,-6,2,34*,3060
COc1ccc(CN2CC(C(=O)NCCc3ccc(C)cc3)CC2=O)cc1 (configuration not stated),-1,4,-12,1,2,20337*
COc1ccc(-c2nc3ccccc3c(=O)n2-c2cccnc2)cc1,0,-2,18,?,-2,22591*
CCCCNS(=O)(=O)c1ccc(OC)c2ncccc12,0,3,2,?,2,19492*
O=C(Cc1noc2ccccc12)Nc1ccc2ccccc2c1,-3,3,0,1,-1,21952*
CCOC(=O)c1[nH]c2ccccc2c1CCCN1C(=O)c2ccccc2C1=O,-2,-7,29,1,0,3338
CCCCN1CC(=O)N2[C@H]3c4cc(C)ccc4OC[C@@H]3[C@H](c3ccccc3)[C@]2(C)C1=O,-7,87*,nt,-1,-3,3521
O=C(N/N=C/c1ccc[nH]1)c1ccccc1OCc1ccccc1Cl,-3,2,57*,0,-12,4538
Cc1ccccc1N1CCN(CCN2C(=O)CC(=C3c4ccccc4-c4ccccc43)C2=O)CC1,-2,-12,nt,0,-5,16193*
COC(=O)c1c(NC(=O)c2cccnc2)sc(C)c1C,-1,3,21,0,-6,4650
O=C(CSc1nccc(=O)[nH]1)c1ccccc1Br,-3,-8,11,0,-2,16683*
COc1ccc2nc(N3CCCCC3)c(C#N)cc2c1,1,-9,0,15,4,6356
COc1ccc(NC(=O)c2c(OC)cccc2OC)c(OC)c1,-19,9,5,15,-16,16438*
O=C(NCCCN1CCCC1=O)c1ccc(NS(=O)(=O)c2cccc([N+](=O)[O-])c2)cc1,-2,4,nt,6,-16,?
O=C(CSc1ncccc1C(=O)O)NCCC1=CCCCC1,-3,1,-4,0,2,20428*
COCCNC(=O)C(c1ccco1)N(C(=O)Cn1nnc2ccccc21)c1ccccc1C (configuration not stated),1,7,-2,1,-5,4873
NC(=NCc1ccco1)NC(=O)c1ccc(Cl)cc1,-7,12,7,-6,-2,4553
CC(NC(=O)CSc1ncnc2nc[nH]c12)c1ccccc1 (configuration not stated),-6,-7,-4,1,4,21770*
Cc1cccc(-c2nnc(C(C)Nc3cccc(C(=O)NC4CC4)c3)o2)c1 (configuration not stated),0,4,nt,0,-6,3767
CCN(CC)c1cc(C)c(C#N)c2nc3ccccc3n12,-11,11,44,-8,?,4281
C[C@@H]1CN([C@@H](C)CO)C(=O)CCCn2nncc2CO[C@H]1CN(C)C(=O)Nc1ccc2c(c1)OCO2,-9,0,nt,0,-4,3781
Cc1ccccc1-c1nc(CN2CCC(C(=O)NCc3ccco3)CC2)c(C)o1,-6,13,34,2,1,21224*
COC(=O)c1ccc(/C=N\N2CCN(c3ccccc3)CC2)cc1,-7,11,51*,0,?,3870
Cc1cccc(NC(=O)Nc2ccccc2)n1,-6,-4,28,-2,13,3126
Cc1ccc(S(=O)(=O)N2CCN(S(=O)(=O)c3ccc(C)cc3)C3OCCOC32)cc1 (configuration not stated),-1,0,12,-2,-2,16671*

# From PubChem BioAssay
